# Measured values as given in PubChem BioAssay (NCI).
# This is part of a sample that, as a whole, favours compounds with a hit. Of some 83,000 tested, about 20% had one in any assay.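 For each line, cells grew in 96-well plates with the test compound present at a single concentration for 48 hours.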 Active and inactive are the calls of the source. How the source made its calls: active means growth percent below 10; inactive means the rest.
# Tested on: HL-60(TB) leukemia
# Experiment: NCI-60 one-dose screen, 48 h (100 = growth as untreated, 0 = no growth, -100 = all killed)
# Conditions: 10 µM unless noted
row,SMILES,growth
1,O=C(Nn1c2c(sc1=NC1CC1)C(=O)c1ccccc1C2=O)c1cc2ccc1CCc1ccc(cc1)CC2,2.39% (active)
2,CCCCCCCCCCN1CC2CCCCC2C1 (stereo unspecified),68.5% (inactive)
3,O=C(Nc1ncc(Cc2cccc(C(F)(F)F)c2)s1)c1ccc(-n2cnnn2)cc1,70.8% (inactive)
4,CSC1=N/C(=C\c2cccc(OCc3ccc(Cl)cc3)c2)C(=O)N1,77.8% (inactive)
5,COc1cccc(/C=C/C(=O)Nc2cc(OC)c3c(c2)OCO3)c1,78% (inactive)
6,COc1ccc(NC(=O)Nc2ccccc2CNc2nc(Nc3ccc(OCCN4CCCC4)cc3)ncc2Cl)cc1,-43.7% (active)
7,O=C(/C=C/c1sc(Cl)nc1Cl)c1ccc(Br)cc1,71.4% (inactive)
8,Cc1nc(N)nc(N[C@@H](C)c2nc3cccc(NCc4ccc(C(=O)NO)cc4)c3c(=O)n2-c2ccccc2)n1,43.1% (inactive)
9,CCOS(=O)(=O)c1c(C(C)C)cc(C(C)C)cc1C(C)C,89% (inactive)
10,CN1C(=O)N(C)C2Nn3c(s/c(=C4\C(=O)N(CCc5ccccc5)c5ccccc54)c3=O)=NC21 (stereo unspecified),56.9% (inactive)
11,N#Cc1c(Nc2ccc(F)cc2)n[nH]c1-c1cccs1,95.3% (inactive)
12,CCN(CC)CCCOc1ccc2ncnc(Nc3ccc(Oc4cccc(C(F)(F)F)c4)c(Cl)c3)c2c1,-45.2% (active)
13,Cc1ccc(N)cc1[N+](=O)[O-],96.5% (inactive)
14,C[C@@H]1CC[C@@H]2[C@@H]1[C@H](OC(=O)/C=C/c1ccccc1)[C@]1(C3CCCCC3)C[C@@H](OC(=O)CO)[C@@]2(C)O1,74.5% (inactive)
15,CC1(C)N=C(N)N=C(N)N1c1cccc(C#N)c1,35.7% (inactive)
16,Cc1cccc(N=NC(=S)NNc2cccc(C)c2)c1,101% (inactive)
17,Cc1cc2c(c(C)n1)CN(C(=O)Nc1nc(-c3cncs3)ccc1N)C2,139% (inactive)
18,C#CCOc1cccc(Nc2c(Cl)c(CCl)nc3ccc(Oc4ccccc4)cc23)c1,41.4% (inactive)
19,O=C(N/N=C\c1ccc(-c2ccc(Br)cc2)o1)c1cc2oc(-c3cccc(C(F)(F)F)c3)cc2[nH]1,146% (inactive)
20,COc1ccccc1Nc1nnc(COc2ccc(CNC(=O)CCCC/C=C/C(C)C)cc2OC)o1,81.1% (inactive)
21,CN1CCN(CCCOc2ccc3ncnc(Nc4ccc(Oc5cccc(F)c5)c(Cl)c4)c3c2)CC1,-47.3% (active)
22,O=C(N/N=C\c1c(O)ccc2ccccc12)C1CC1,1.22% (active)
23,COc1ccc(-c2nc(-c3ccccc3)c(-c3ccccc3)[nH]2)cc1OC1CCCC1,83.1% (inactive)
24,COc1ccc(-c2nc(SCCC(C)C)nc(N/N=C(/C)c3ccc(C)cc3)c2C#N)cc1,89.8% (inactive)
25,O=C(Nc1ccccc1O)c1ccc(-c2ccc(Cl)cc2Cl)o1,83.7% (inactive)
26,C=CCCCC(=O)CCC(=O)OCC1O[C@@H](O[C@@H]2C(O)[C@@H](OC(C)=O)C(C)O[C@H]2O[C@H](CC=C)CCCCC)C(O)[C@@H](OC(=O)/C(C)=C/C)[C@@H]1OC(=O)/C=C/c1ccccc1 (stereo partly specified),8.45% (active)
